ChEMBL document CHEMBL3433997, “St. Jude Leishmania screening dataset” (2016)

Legend:
Type in all cases: functional
[1] = molecular target: Solute carrier family 2, facilitated glucose transporter member 1 (Homo sapiens) (UniProt P11166); assay: ST_JUDE_LEISH: Cytotoxicity at 2uM final concentration against transgenic Leishmania Mexicana promastigotes LmGLUT1 that are glucose transport deficient and complemented with the human glucose transporter GLUT1. Activity is measured by DNA content using SYBR green in vitro
[2] = molecular target: Hexose transporter 1 (Plasmodium falciparum) (UniProt O97467); assay: ST_JUDE_LEISH: Cytotoxicity at 2uM final concentration against transgenic Leishmania Mexicana promastigotes LmPfHT that are glucose transport deficient and complemented with the Plasmodium falciparum hexose transporter. Activity is measured by DNA content using SYBR green in vitro
[3] = molecular target: Glucose transporter (Leishmania mexicana) (UniProt O61059); assay: ST_JUDE_LEISH: Cytotoxicity at 2uM final concentration against transgenic Leishmania Mexicana promastigotes LmGT2 that are glucose transport deficient and complemented with the L. Mexicana glucose transporter 2. Activity is measured by DNA content using SYBR green in vitro

Solute carrier family 2, facilitated glucose transporter member 1 (Homo sapiens), sequence (P11166 whole entry): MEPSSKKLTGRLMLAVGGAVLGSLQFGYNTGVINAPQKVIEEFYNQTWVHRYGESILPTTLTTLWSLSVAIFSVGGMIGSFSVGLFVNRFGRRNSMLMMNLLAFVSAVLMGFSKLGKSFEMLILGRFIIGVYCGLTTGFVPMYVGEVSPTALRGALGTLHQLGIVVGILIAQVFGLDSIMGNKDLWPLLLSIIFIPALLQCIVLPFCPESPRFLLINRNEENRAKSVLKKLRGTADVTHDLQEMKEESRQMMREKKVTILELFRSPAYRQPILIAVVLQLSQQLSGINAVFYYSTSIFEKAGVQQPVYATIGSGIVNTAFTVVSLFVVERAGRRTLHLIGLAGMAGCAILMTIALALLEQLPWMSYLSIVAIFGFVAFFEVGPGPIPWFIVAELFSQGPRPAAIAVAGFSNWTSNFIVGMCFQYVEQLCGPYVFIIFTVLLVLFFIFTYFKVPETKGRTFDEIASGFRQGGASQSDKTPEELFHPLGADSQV

Structure (SMILES)	inhibition [1] [%]	inhibition [2] [%]	inhibition [3] [%]
O=C(N[C@@H](Cc1ccccc1)C(=O)NCCN1CCCC1)c1ccc(O)c(-c2ccc(Cl)c(Cl)c2)c1	7.15	3.32	6.16
CCCc1nc2c(N3CCCN(C(=O)NC4CCCCC4)CC3)cccc2n1Cc1ccccn1	-2	-1.61	-1.29
CCCOc1ccc(N2C(N)=NC(N)=NC2(C)C)cc1	3.43	1.16	2.09
CC(C)[C@H](NC(=O)c1ccc(O)c(-c2ccc(Cl)c(Cl)c2)c1)C(=O)NCCN1CCCC1	-0.22	-0.09	0.36
CC(Sc1nnc(-c2ccccc2Br)[nH]1)C(=O)Nc1ccc(F)cc1 (stereo not given)	10.4	9.07	6.58
COc1ccc2nccc([C@@H](O)CN3CCC(NS(=O)(=O)c4cc5c(cc4Cl)SCC(=O)N5)CC3)c2c1	1.57	1.6	-0.41
CCN1CCN(c2cc(C)c3cc(NC(=O)c4ccc(C(C)(C)C)cc4)ccc3n2)CC1	-0.6	2.13	1.59
Cc1cc(-c2ccc(CN3Cc4ccccc4C3)cc2)ccc1S(=O)(=O)NCCN1CCCC1	40.3	17.2	11
COC(=O)c1cccc(CNCc2ccc(-c3ccc(-c4nc5cc(C(F)(F)F)ccc5[nH]4)cc3)cc2)c1	3.94	1.94	2.35
O=C(Nc1cncc(NC(=O)c2ccc(Cl)c(Cl)c2)c1)c1ccc(Cl)c(Cl)c1	2.62	2.96	-0.68
COc1cc(NC(=O)c2cccs2)c(C(=O)NCc2ccc(C)cc2)cc1OC	5.62	4.22	7.02
Cc1[nH]c(CNCCCNc2cc(=O)c3ccccc3[nH]2)c(Br)c1Br	0.62	1.85	-0.49
COc1ccc(NC(=O)Nc2ccc(-c3ccccc3)cc2Cl)cc1N1CCN(C)CC1	12	11.8	3.58
Cc1ccc(NC(=O)c2ccc(CN3CCCN(Cc4cccc(O)c4)CC3)cc2)cc1C	0.9	0.45	4.65
O=C(NC1CC1)c1cnc(N2CCN(Cc3c(F)cccc3Cl)CC2)c(Cl)c1	12	1.02	-3.18
CC(C)(C)Oc1ccc(NC(=O)c2ccccc2O)cc1	6.73	5.36	4.28
Fc1ccc2[nH]c(-c3ccc(-c4ccc(CNCc5cnn(-c6ccccc6)n5)cc4)cc3)nc2c1	1.68	-1.57	-1.56
CCOC(=O)c1c[nH]c2c(ccc3ccccc32)c1=O	-1.23	6.87	5.93

Structure (SMILES)	inhibition [1] [%]	inhibition [2] [%]	inhibition [3] [%]
O=C(NCc1ccc(Cl)c(Cl)c1)c1cccc(C2CCCN(Cc3ccc4[nH]cnc4c3)C2)c1 (stereo not given)	0.36	2.01	-0.63
CN(C)CCNCc1ccc(-c2ccc(-c3nc4cc(F)ccc4[nH]3)cc2)cc1	9.57	7.88	5.4
COc1ccc2nccc([C@@H](O)CN3CCC(NCc4nc5ccccc5s4)CC3)c2c1	4.29	6.41	-0.69
CC(C)C[C@@H](C(=O)N[C@H](C(=O)Nc1nccs1)C(C)(C)C)[C@H](CCC(F)(F)F)N(O)C=O	4.27	6.41	4.07
O=C(Nc1cccc(CN2CCN(C(=O)c3ccccc3)CC2)c1)c1ccco1	3.67	3.78	7.1
Nc1nc(N)c2c3c(ccc2n1)CCC3	0.87	1.48	1.24
CC(C)COc1ccc(Cl)cc1Cc1ccc(-c2nc3ccc(Br)cc3[nH]2)o1	5.75	5.74	4.95
N#Cc1cnc2cc(-c3cnc(CNCCN4CCOCC4)s3)ccc2c1Nc1ccc(Oc2ccccc2)cc1	1.96	3.38	1.64
O=C(Cn1c(CCc2cccc(F)c2F)nc(=O)c2cccnc21)N(Cc1ccc(-c2ccc(C(F)(F)F)cc2)cc1)C1CCN(C2CCOCC2)CC1	2.69	1.35	1.43
O=C(/C=C/c1ccc(Cl)c(Cl)c1)NCCCCCCN1CCN(C(=O)Nc2cccc(Cl)c2)CC1	0.57	1.97	3.02
CCCCc1cc(NCc2ccncc2)nc(Nc2ccccc2)n1	13.6	6.01	4.07
CC(C)N1CCC(N(Cc2ccc(-c3ccc(C(F)(F)F)cc3)cc2)C(=O)Cn2c(CCc3cccc(F)c3F)cc(=O)c3c2CCC3)CC1	3.12	4.34	5.2
CN(Cc1ccccc1)C(=O)c1nn(CCCN2CCC(N3CCCC3)CC2)cc1-c1ccc(Cl)c(Cl)c1	27.6	13.7	1.65
COc1cccc2cc(C(=O)N[C@@H](CC(C)C)C(=O)N[C@H](/C=N/NC(=O)c3ccccc3)Cc3c[nH]cn3)oc12	2.75	0.99	3.92
CC(=O)c1c(CC(=O)O)c2ccccc2n1O	2.28	4.52	3.07
COc1cc2c(cc1OC)C(C(=O)Nc1ccc(C(F)(F)F)cc1)C(c1cccs1)N(C)C2=O (stereo not given)	2.92	3.56	1.2
Cc1ccccc1OCC(O)CNC1CCC(NCC(O)COc2ccccc2C)CC1 (stereo not given)	10.2	10.5	5.8
